Assay outcomes: PubChem BioAssay, several laboratories
This is a sample that favours compounds with a hit; in the whole collection about 2.2% have one here.
APP transl inh – APP translation inhibition | 190,000 tested, 0.82% active | inhibition, % at 2 µM | SH-SY5Y APP 5'UTR-luciferase reporter, luminescence;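 active = inhibition above a set limit, derived from the sample mean plus 3 SD, cut at about 45% in these data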
aSyn 5UTR inh – MLPCN primary screen, SNCA 5' untranslated region. alpha-synuclein 5'UTR reporter, inhibitor activity. inhibition, % (tested at 7.5 µM). 300,000 tested, 0.82% active; in the data active = inhibition above about 60%;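 also: H4 neuroglioblastoma cells stably carrying SNCA 5'UTR luciferase fusion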
KLF5 inh – inhibitors of KLF5 expression; DLD-1 KLF5 promoter-luciferase reporter, luminescence; inhibition, % at 5 µM; 290,000 tested, 0.23% active;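 active = inhibition above a per-plate limit of that plate's mean compound inhibition plus 3 SD, cut at about 60% in these data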;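 also: higher means less KLF5 promoter-driven luciferase light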
IEC-6 tox – kills IEC-6 intestinal cells in KLF5 counter-screen; IEC-6 cytotoxicity, luminescence viability; inhibition, % at 5 µM; 290,000 tested, 0.78% active; AID 1825; in the data active = inhibition above about 22%
BaF3 parental – reduces parental Ba/F3 cell viability, JAK2V617F counter-screen. CellTiter-Glo ATP luminescence. inhibition, % at 5.6 µM. 220,000 tested, 1.1% active. AID 1486;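 active = inhibition above a per-campaign cutoff, the mean inhibition of all tested compounds plus 3 SD, cut at about 27% in these data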
Ba/F3 V617F tox – lowers viability of Ba/F3 cells expressing EpoR and JAK2V617F; AID 1446; ATP luminescence; inhibition, % at 5.6 µM; 220,000 tested, 1.1% active;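 active = inhibition above the campaign mean plus 3 SD over all tested compounds, cut at about 24% in these data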;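 also: cytokine-independent growth of Ba/F3 cells driven by EpoR plus mutant JAK2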
A number is an active result; 0 = inactive; ? = inconclusive; - = no result given.

SMILES	APP transl inh	aSyn 5UTR inh	KLF5 inh	IEC-6 tox	BaF3 parental	Ba/F3 V617F tox
Cc1ccc(/C(C#N)=C\c2ccc(N3CCOCC3)o2)cc1	0	0	0	0	36	0
CC(=O)c1c(N2CCCCC2)nc(=S)n(-c2ccccc2)c1C	0	0	0	0	41	0
Cc1cc(C(=O)Nc2ccc3c(c2)OCCO3)co1	0	0	0	0	0	0
COc1ccc(/C=C/C(=O)NC(=S)NNC(=O)c2cnccn2)cc1	-	75	0	0	0	0
COc1ccccc1NC(=O)c1ccc(NS(=O)(=O)c2c(C)noc2C)cc1	0	0	0	0	0	0
COCCCNC(=O)CCn1c(=O)c2ccccc2n(CC(=O)NCCc2ccc(OC)c(OC)c2)c1=O	0	0	0	0	0	0
C#CCN(CC=C)C(=O)CCc1nnc(COc2ccccc2)o1	0	0	0	0	0	0
Cc1ccc(-c2nc3ccccn3c2Nc2ccccc2)o1	0	0	0	0	92	0
O=C(Cn1c(=O)n(Cc2ccc(F)cc2)c(=O)c2ccccc21)NCC1CCCO1 (configuration not stated)	-	0	0	0	-	-
CCCCCNC(=O)N[C@H](C(=O)O)C(C)C	0	0	0	0	90	0
COc1cccc(N2CC(=O)N(c3cccc(OC)c3)CC2=O)c1	0	0	0	0	0	0
Cc1ccc(C(OCC(C)(C)C[N+](C)(C)C)c2ccccc2)cc1 (configuration not stated)	0	0	0	0	58	27
COc1ccc(CCN(Cc2ccccn2)C(=S)Nc2cccc(C)c2)cc1OC	0	0	0	0	0	0
CCOC(=O)c1c(CSc2ccc(CC)cc2)oc2ccc(O)c(CN(C)C)c12	-	66	0	0	-	-
CSc1ccccc1NC(=O)CO/N=C(\C)c1cc2ccccc2o1	0	0	0	36	0	0
COc1ccc(-c2cc3c(nn2)-c2ccccc2C3=O)cc1	0	98	0	0	0	0
CC1=NN(c2ccc(C)c(C)c2)C(=O)/C1=C\C=C\c1ccc([N+](=O)[O-])o1	95	78	0	0	0	0
Cc1ccc(NC(=O)CSc2nc3ccccc3c3nc4ccccc4n23)cc1	51	110	0	0	0	0
CCOC(=O)N1CCN(C(=O)CN(c2ccc(Oc3ccccc3)cc2)S(C)(=O)=O)CC1	0	0	0	0	34	0
O=C(Nc1ccc2c(c1)OCCO2)c1cccc2nc3ccccc3nc12	46	?	0	0	0	0
COc1ccc(-n2c(-c3ccccc3)nnc2-c2ccc(Cl)cc2)cc1	0	0	0	0	0	0
Cc1cccc(NC(=O)C(c2cccc([N+](=O)[O-])c2)N2CCCCC2)c1 (configuration not stated)	0	0	0	0	0	0
Clc1ccc(-c2nnc(NC3=NCCCCC3)o2)cc1	0	75	0	0	0	0
CCN1C(=O)C(CC(=O)Nc2ccc(F)cc2)N(CCCN2CCN(c3ccc(F)cc3)CC2)C1=S (configuration not stated)	0	0	0	0	0	0
Cc1ccc(-n2nc3c(=O)n(CCCC(=O)NCc4cccc(Cl)c4)nc(C)c3c2C)cc1	-	0	0	0	-	-
SMILES	APP transl inh	aSyn 5UTR inh	KLF5 inh	IEC-6 tox	BaF3 parental	Ba/F3 V617F tox
O=C(N/N=C/c1ccc(O)cc1O)c1ccncc1	-	0	0	0	-	-
C[n+]1c(/C=C/c2ccc3c(c2)OCO3)ccc2ccccc21	0	0	0	0	33	41
CC1=C(C)/C(=N\OS(=O)(=O)c2ccc(C)cc2)C=CC1=O	90	-	0	0	68	88
Cc1cc(NC(=O)Nc2ccc(Cl)c(Cl)c2)no1	-	0	-	-	-	-
COc1ccc(C(=O)Nc2nnc(Cc3cccs3)s2)cc1OC	0	0	0	0	41	39
Cc1cc(C)cc(NC(=O)Nc2ccc(-n3ccc(C(F)(F)F)n3)cc2)c1	-	0	0	0	0	0
Cc1ccc(S(=O)(=O)c2cc3c(=O)n4ccccc4nc3n(C)c2=N)cc1	0	0	0	0	0	0
O=C(CN1CCC(NC(=O)c2cccc(F)c2)CC1)Nc1ccc(Br)cc1	-	68	0	0	-	-
COc1ccc2nc(NCc3ccccc3)[nH]c2c1	0	0	0	0	0	0
COc1ccc(-c2cn3c(C)c(C(=O)Nc4cc(NC(C)=O)ccc4OC)sc3n2)cc1	0	0	0	0	44	49
C/C=C/c1ccc(OCCCCN2CCN(CC)CC2)c(OC)c1	0	0	0	0	0	0
N=c1n(CCN2CCOCC2)c2ccccc2n1CC(=O)c1ccc(Cl)c(Cl)c1	0	0	0	0	0	0
Fc1ccc(-n2nnc(-c3cnc4ccccc4c3)n2)cc1	0	94	0	0	0	0
CCC(CO)[n+]1c(C)cc(/C=C2\Sc3ccccc3N2Cc2ccccc2)cc1C (configuration not stated)	0	-	0	0	61	68
Cc1ccc(S(=O)(=O)N2CCN(C(=O)C3CC3C)CC2)c(C)c1 (configuration not stated)	-	0	-	-	-	-
CCCn1c(C)cc(C(=O)COc2ccc(C)nc2[N+](=O)[O-])c1C	0	0	0	0	0	0
Cc1cccc(C(=O)Oc2c(Br)cc(Br)cc2/C=N/NC(=O)c2ccncc2)c1	-	0	0	0	-	-
Cc1ccc(NC(=S)NNC(=O)CSc2nc3ccccc3c(=O)n2-c2ccc(C)cc2)cc1	0	0	0	0	43	0
COc1ccc(C(C(=O)NC2CCCC2)N(C(=O)c2snc(-c3ccc(F)cc3)c2N)c2cccc(F)c2)cc1 (configuration not stated)	0	0	0	0	0	0
CCOc1ccc(CNC(=O)Cn2c(=O)c3cccn3c3ccccc32)cc1	-	0	0	0	-	-
O=C1CSc2ccc(C(=O)Nc3cccc(S(=O)(=O)Nc4ccc(Br)cc4)c3)cc2N1	0	0	0	0	44	0
Clc1cccc(-c2nc(-c3ccccn3)no2)c1	0	93	0	0	0	0
N#CCCN(C(=O)Cn1nc(C(=O)O)c2ccccc2c1=O)c1ccccc1	-	0	0	0	-	-
COc1c(OC2OC(C(=O)O)C(O)C(O)C2O)cc(O)c2c(=O)cc(-c3ccccc3)oc12 (configuration not stated)	0	0	0	0	29	0
N#CC(C#N)=C1C=CC=CN1/C(=C\c1ccco1)C(=O)c1ccc(Cl)cc1	96	-	0	0	0	0
SMILES	APP transl inh	aSyn 5UTR inh	KLF5 inh	IEC-6 tox	BaF3 parental	Ba/F3 V617F tox
COc1ccc(N2CC(O)(c3ccc(C)cc3)[N+]3=C2CCCC3)cc1 (configuration not stated)	0	0	0	0	50	45
Cc1cc(/C=C2\Sc3ccccc3N2C)cc(C)[n+]1CC1CCCO1 (configuration not stated)	0	-	0	0	76	100
N#C/C(=N\Nc1cccc(C(F)(F)F)c1)C(=O)c1ccsc1	-	0	0	0	32	0
Cc1nnsc1C(=O)N/N=C/c1ccc2ccccc2c1O	76	120	0	0	0	0
Cc1ccc(OCC(=O)c2cc(C)n(-c3ccccc3)c2C)c([N+](=O)[O-])n1	0	68	0	0	0	0
O=C(Nc1ccccc1Cl)c1ccc(-c2ccccn2)s1	-	0	0	0	0	0
Cc1cccc2c(C(=O)N3CCCCC3)cc(-c3ccccc3)nc12	-	0	0	0	-	-
O=c1c2ccccc2nc(N/N=C/c2ccc(O)cc2)n1O	0	0	0	0	0	0
Cc1ccc(N(C)S(=O)(=O)c2cc(-c3cnc(C4CC4)o3)ccc2C)cc1	-	0	0	0	-	-
